Test results published in the supplement of paper PMC10849652.
Of roughly 8,800 targets only a part is listed; those with a hit were picked by preference. About 0.5% of all pairs of compound and target were hits.

What was measured:
Assay in all cases: log2 fold change, soluble protein after heating vs DMSO (PISA); higher = thermal stabilisation; K562 lysate, 10 uM; active = over 0.2 and 3.5 SD of the protein, either way, in both replicates (recomputed)
lapatinib = compound: CS(=O)(=O)CCNCc1ccc(-c2ccc3ncnc(Nc4ccc(OCc5cccc(F)c5)c(Cl)c4)c3c2)o1 [lapatinib]
Outline: (§1)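 Log-two fold change in thermal stability relative to solvent controls is reported from duplicates. For each sample, crude K562 extract from dounce-homogenised pellets in PBS pH 7.4 with 1 mM MgCl2, at 1 mg/mL protein, was treated with 10 μM compound for 30 min. Aliquots heated for 3 min across 48°C-58°C were pooled, brought to 0.5% NP-40 at 4°C and cleared at 21,000xg for 90 min. The supernatant was quantified by TMTpro 16plex LC-MS/MS with channel sums equalised.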

pictilisib = compound: CS(=O)(=O)N1CCN(Cc2cc3nc(-c4cccc5[nH]ncc45)nc(N4CCOCC4)c3s2)CC1 [pictilisib]
Outline: as §1

crizotinib = compound: C[C@@H](Oc1cc(-c2cnn(C3CCNCC3)c2)cnc1N)c1c(Cl)ccc(F)c1Cl [crizotinib]
Outline: as §1

[1] = compound: C[C@H](C1=CC=C(C=C1)C(=O)NC2=C3C=CNC3=NC=C2)N
Outline: as §1

duvelisib = compound: C[C@H](Nc1ncnc2nc[nH]c12)c1cc2cccc(Cl)c2c(=O)n1-c1ccccc1 [duvelisib]
Outline: as §1

gandotinib = compound: Cc1cc(Nc2cc(CN3CCOCC3)c3nc(C)c(Cc4ccc(Cl)cc4F)n3n2)n[nH]1 [gandotinib]
Outline: as §1

tozasertib = compound: Cc1cc(Nc2cc(N3CCN(C)CC3)nc(Sc3ccc(NC(=O)C4CC4)cc3)n2)n[nH]1 [tozasertib]
Outline: as §1

doramapimod = compound: Cc1ccc(-n2nc(C(C)(C)C)cc2NC(=O)Nc2ccc(OCCN3CCOCC3)c3ccccc23)cc1 [doramapimod]
Outline: as §1

bafetinib = compound: Cc1ccc(NC(=O)c2ccc(CN3CC[C@H](N(C)C)C3)c(C(F)(F)F)c2)cc1Nc1nccc(-c2cncnc2)n1 [bafetinib]
Outline: as §1

[2] = compound: Cc1cccc(CC(=O)N2CCc3c2ccc(-c2cn(C)c4ncnc(N)c24)c3F)n1
Outline: as §1

Measured: log2 fold change

NBN (UniProt O60934)
inactive: lapatinib 0.008 | pictilisib -0.006 | crizotinib -0.028 | [1] 0.033 | duvelisib -0.006 | gandotinib -0.05 | tozasertib 0.032 | doramapimod 0.001 | bafetinib -0.016 | [2] -0.026

ORC1 (UniProt Q13415)
inactive: tozasertib 0.023

NADK2 (UniProt Q4G0N4)
inactive: lapatinib 0.02 | pictilisib -0.028 | crizotinib -0.005 | [1] -0.04 | duvelisib 0.03 | gandotinib 0.004 | tozasertib 0.012 | doramapimod -0.002 | bafetinib 0.01 | [2] 0.017

MXRA7 (UniProt P84157)
inactive: lapatinib -0.039 | crizotinib 0.103 | [1] -0.149 | duvelisib 0.056 | gandotinib -0.008 | tozasertib -0.05 | doramapimod 0.041 | [2] 0.096

NPLOC4 (UniProt I3L3I1)
inactive: pictilisib 0.145 | crizotinib -0.53 | duvelisib 0.038 | tozasertib -0.216 | doramapimod -0.002 | bafetinib -0.214

MYBL2 (UniProt P10244)
inactive: crizotinib -0.018 | [1] 0.181 | duvelisib -0.011 | gandotinib -0.286 | tozasertib 0.001 | doramapimod 0.017 | [2] -0.184

MYLK (UniProt Q15746)
Sequence of UniProt Q15746 (Q15746 whole entry, looked up): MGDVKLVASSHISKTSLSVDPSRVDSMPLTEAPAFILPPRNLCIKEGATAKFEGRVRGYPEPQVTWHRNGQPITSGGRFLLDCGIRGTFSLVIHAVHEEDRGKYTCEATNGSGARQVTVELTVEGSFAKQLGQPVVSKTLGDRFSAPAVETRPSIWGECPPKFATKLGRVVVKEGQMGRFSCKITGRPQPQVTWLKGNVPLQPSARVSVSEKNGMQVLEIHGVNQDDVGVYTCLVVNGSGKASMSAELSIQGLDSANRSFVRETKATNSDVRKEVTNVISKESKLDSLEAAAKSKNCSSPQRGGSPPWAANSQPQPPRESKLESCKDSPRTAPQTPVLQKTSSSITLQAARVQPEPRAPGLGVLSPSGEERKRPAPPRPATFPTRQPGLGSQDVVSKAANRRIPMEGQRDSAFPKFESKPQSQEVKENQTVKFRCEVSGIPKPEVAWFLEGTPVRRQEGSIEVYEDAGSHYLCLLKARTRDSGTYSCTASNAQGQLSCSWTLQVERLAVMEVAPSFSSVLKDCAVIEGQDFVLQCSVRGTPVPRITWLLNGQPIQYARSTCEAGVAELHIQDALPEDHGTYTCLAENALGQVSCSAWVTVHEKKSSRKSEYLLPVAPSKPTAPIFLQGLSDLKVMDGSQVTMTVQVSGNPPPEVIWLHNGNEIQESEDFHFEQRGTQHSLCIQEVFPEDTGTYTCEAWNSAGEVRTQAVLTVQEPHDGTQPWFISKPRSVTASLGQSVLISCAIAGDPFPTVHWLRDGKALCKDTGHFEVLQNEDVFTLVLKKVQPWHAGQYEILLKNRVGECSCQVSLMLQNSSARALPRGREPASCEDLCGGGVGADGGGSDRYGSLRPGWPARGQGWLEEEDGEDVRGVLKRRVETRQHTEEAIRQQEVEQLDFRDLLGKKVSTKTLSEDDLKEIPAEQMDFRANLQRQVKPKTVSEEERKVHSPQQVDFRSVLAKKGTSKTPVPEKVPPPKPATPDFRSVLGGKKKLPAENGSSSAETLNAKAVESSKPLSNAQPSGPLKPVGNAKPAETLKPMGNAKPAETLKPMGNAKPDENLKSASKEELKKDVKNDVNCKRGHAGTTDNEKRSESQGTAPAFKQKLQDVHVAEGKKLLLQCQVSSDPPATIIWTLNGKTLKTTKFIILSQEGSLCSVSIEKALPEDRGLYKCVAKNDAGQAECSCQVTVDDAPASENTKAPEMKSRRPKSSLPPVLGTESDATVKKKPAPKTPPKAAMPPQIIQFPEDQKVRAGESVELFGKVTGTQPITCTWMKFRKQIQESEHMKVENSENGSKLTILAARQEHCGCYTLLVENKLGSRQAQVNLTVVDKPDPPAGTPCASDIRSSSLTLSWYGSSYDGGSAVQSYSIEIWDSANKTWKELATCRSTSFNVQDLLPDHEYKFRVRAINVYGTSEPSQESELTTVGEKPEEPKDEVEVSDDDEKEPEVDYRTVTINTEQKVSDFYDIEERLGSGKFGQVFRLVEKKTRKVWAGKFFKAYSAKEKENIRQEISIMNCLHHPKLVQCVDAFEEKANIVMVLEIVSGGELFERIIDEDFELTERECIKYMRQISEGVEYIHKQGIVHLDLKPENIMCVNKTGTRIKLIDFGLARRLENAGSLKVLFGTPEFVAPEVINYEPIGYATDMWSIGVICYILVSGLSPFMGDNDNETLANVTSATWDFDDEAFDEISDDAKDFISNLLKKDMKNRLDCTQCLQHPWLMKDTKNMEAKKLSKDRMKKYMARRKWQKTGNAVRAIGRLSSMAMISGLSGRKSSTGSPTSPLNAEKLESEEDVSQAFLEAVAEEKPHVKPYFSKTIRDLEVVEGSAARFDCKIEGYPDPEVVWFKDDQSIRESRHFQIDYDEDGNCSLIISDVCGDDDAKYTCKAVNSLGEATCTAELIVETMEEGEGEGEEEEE
active: doramapimod 0.611 | bafetinib 0.712
inactive: lapatinib -0.006 | pictilisib 0.015 | crizotinib 0.082 | [1] -0.181 | gandotinib 0.033 | tozasertib 0.114 | [2] -0.047

NUB1 isoform 2 (UniProt Q9Y5A7)
inactive: crizotinib 0.015 | doramapimod 0.063

PANK4 (UniProt Q9NVE7)
Sequence of UniProt Q9NVE7 (Q9NVE7 whole entry, looked up): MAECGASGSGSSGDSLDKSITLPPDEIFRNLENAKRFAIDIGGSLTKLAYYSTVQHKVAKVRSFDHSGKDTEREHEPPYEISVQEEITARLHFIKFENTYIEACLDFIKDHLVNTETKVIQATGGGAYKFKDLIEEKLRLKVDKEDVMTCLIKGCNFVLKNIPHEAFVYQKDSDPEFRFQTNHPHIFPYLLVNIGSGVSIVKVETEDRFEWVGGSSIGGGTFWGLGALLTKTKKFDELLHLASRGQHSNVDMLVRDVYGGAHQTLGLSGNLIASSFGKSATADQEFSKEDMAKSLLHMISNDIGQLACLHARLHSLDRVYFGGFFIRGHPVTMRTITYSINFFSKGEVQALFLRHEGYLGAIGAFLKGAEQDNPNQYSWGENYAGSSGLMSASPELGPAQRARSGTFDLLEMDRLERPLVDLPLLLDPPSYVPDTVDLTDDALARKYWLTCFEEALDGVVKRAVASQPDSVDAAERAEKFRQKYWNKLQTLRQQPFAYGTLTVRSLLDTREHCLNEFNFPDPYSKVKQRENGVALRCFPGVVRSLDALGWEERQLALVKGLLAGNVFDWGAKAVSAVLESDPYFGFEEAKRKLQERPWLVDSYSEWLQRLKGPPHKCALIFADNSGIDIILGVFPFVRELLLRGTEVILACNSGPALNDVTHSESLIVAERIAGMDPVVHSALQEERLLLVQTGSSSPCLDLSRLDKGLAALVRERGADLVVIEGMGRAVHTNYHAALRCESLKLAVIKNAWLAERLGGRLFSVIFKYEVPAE
inactive: lapatinib -0.019 | pictilisib -0.037 | crizotinib -0.052 | [1] -0.049 | duvelisib -0.009 | gandotinib 0.125 | tozasertib 0.001 | doramapimod -0.001 | bafetinib -0.06 | [2] 0.022

NOCT (UniProt Q9UK39)
inactive: lapatinib -0.025 | crizotinib 0.024 | duvelisib 0.039 | tozasertib 0.111 | doramapimod 0.063

PARD3 (UniProt Q8TEW0)
inactive: lapatinib -0.143 | pictilisib -0.155 | crizotinib -0.096 | [1] 0.014 | duvelisib -0.102 | gandotinib 0.122 | tozasertib 0.064 | doramapimod -0.058 | bafetinib -0.054 | [2] 0.069

NUDT6 (UniProt P53370)
inactive: crizotinib 0.051 | duvelisib -0.034 | tozasertib 0.132 | doramapimod -0.073

NUDT5 (UniProt C9JYY9)
inactive: tozasertib 0.004

MT-ATP8 (UniProt P03928)
Sequence of UniProt P03928 (P03928 whole entry, looked up): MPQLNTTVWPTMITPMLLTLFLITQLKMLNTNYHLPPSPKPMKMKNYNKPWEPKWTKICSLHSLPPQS
active: [1] 0.402
inactive: lapatinib 0.024 | pictilisib -0.002 | crizotinib -0.121 | gandotinib -0.054 | tozasertib -0.078 | doramapimod 0.011 | bafetinib -0.087 | [2] -0.107

NOC2L (UniProt Q9Y3T9)
inactive: lapatinib -0.049 | pictilisib -0.012 | crizotinib -0.077 | [1] -0.004 | duvelisib -0.074 | gandotinib -0.037 | tozasertib -0.015 | doramapimod 0.03 | bafetinib -0.137 | [2] 0.09

NTPCR (UniProt Q9BSD7)
Sequence of UniProt Q9BSD7 (Q9BSD7 whole entry, looked up): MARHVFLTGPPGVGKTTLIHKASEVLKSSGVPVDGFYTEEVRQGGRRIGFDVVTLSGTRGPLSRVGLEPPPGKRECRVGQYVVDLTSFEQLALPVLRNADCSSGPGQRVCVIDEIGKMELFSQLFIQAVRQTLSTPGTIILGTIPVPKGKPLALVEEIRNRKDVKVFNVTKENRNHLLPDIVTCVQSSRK
inactive: lapatinib -0.003 | pictilisib -0.028 | crizotinib -0.071 | [1] 0.031 | duvelisib -0.003 | gandotinib -0.094 | tozasertib -0.028 | doramapimod 0.011 | bafetinib -0.044 | [2] -0.052

PAPOLG (UniProt Q9BWT3)
inactive: crizotinib -0.139 | [1] -0.026 | duvelisib 0.02 | gandotinib -0.002 | tozasertib -0.027 | doramapimod 0.017 | [2] 0.067

MYO9A isoform 4 (UniProt B2RTY4)
inactive: lapatinib -0.027 | pictilisib 0.022 | crizotinib -0.03 | [1] -0.014 | duvelisib -0.019 | gandotinib -0.044 | doramapimod 0.005 | bafetinib -0.103 | [2] 0.036

NSA2 (UniProt O95478)
inactive: lapatinib 0.014 | pictilisib -0.088 | [1] -0.036 | duvelisib -0.055 | gandotinib 0.159 | tozasertib -0.086 | bafetinib 0.064 | [2] 0.221

PARD3B (UniProt Q8TEW8)
inactive: [1] -0.197 | duvelisib 0.024 | gandotinib 0.074 | [2] 0.042

P2RY1 (UniProt P47900)
Sequence of UniProt P47900 (P47900 whole entry, looked up): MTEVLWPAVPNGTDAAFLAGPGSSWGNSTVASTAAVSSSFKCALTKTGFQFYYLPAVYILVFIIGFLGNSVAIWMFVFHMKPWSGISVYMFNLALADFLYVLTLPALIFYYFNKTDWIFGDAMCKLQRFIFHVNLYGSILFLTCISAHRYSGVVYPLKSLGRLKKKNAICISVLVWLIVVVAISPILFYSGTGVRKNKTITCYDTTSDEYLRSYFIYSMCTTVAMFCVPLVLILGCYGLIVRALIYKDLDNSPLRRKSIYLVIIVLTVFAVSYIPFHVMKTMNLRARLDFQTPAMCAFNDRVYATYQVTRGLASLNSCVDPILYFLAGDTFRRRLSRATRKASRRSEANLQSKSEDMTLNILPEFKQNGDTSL
inactive: lapatinib -0.091 | [1] -0.02 | duvelisib 0.092 | gandotinib 0.012 | tozasertib 0.1 | bafetinib 0.021 | [2] 0.007
active: pictilisib -0.444

NR2F2 (UniProt P24468)
Sequence of UniProt P24468 (P24468 whole entry, looked up): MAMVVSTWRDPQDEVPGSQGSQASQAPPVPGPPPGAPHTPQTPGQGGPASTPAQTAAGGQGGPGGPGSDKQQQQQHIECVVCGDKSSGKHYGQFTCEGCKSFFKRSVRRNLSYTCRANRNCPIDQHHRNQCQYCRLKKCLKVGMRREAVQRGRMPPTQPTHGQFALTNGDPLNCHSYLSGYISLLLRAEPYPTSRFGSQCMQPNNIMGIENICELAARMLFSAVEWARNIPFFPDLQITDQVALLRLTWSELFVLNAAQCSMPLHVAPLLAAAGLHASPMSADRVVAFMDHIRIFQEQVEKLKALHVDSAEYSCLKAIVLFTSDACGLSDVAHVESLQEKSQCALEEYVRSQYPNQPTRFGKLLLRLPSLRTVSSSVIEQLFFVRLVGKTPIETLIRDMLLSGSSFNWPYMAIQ
inactive: lapatinib 0.06 | pictilisib 0.072 | crizotinib -0.022 | [1] -0.163 | duvelisib -0.046 | gandotinib -0.153 | doramapimod -0.005 | bafetinib 0.037 | [2] -0.023

MYH6 (UniProt P13533)
inactive: lapatinib -0.111 | crizotinib -0.097 | tozasertib 0.009 | doramapimod -0.245 | bafetinib -0.132
active: pictilisib -1.52

OSBPL1A (UniProt Q9BXW6)
inactive: lapatinib -0.035 | pictilisib -0.051 | crizotinib -0.014 | [1] -0.079 | duvelisib 0.072 | gandotinib 0.069 | doramapimod 0.019 | bafetinib -0.077 | [2] 0.102

NEXN (UniProt Q0ZGT2)
inactive: lapatinib 0.066 | pictilisib -0.137 | [1] -0.239 | duvelisib -0.088 | gandotinib 0.172 | tozasertib -0.237 | bafetinib 0.043 | [2] 0.198

NAA16 (UniProt Q6N069)
inactive: lapatinib 0.048 | pictilisib -0.108 | duvelisib 0.029 | tozasertib -0.016 | bafetinib 0.022

NEDD8 (UniProt Q15843)
Sequence of UniProt Q15843 (Q15843 whole entry, looked up): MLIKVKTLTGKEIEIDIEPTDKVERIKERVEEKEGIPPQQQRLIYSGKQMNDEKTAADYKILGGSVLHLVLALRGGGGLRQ
inactive: lapatinib 0.04 | pictilisib 0.028 | crizotinib 0.041 | [1] 0.19 | duvelisib 0.019 | gandotinib -0.062 | tozasertib 0.06 | doramapimod -0.049 | bafetinib -0.117 | [2] -0.107

NUMB isoform 2 (UniProt P49757)
inactive: duvelisib 0.023

MYO10 (UniProt Q9HD67)
active: [1] 0.696
inactive: pictilisib 0.076 | crizotinib -0.042 | gandotinib -0.016 | doramapimod -0.321 | bafetinib -0.456 | [2] -0.029

NIFK (UniProt Q9BYG3)
Sequence of UniProt Q9BYG3 (Q9BYG3 whole entry, looked up): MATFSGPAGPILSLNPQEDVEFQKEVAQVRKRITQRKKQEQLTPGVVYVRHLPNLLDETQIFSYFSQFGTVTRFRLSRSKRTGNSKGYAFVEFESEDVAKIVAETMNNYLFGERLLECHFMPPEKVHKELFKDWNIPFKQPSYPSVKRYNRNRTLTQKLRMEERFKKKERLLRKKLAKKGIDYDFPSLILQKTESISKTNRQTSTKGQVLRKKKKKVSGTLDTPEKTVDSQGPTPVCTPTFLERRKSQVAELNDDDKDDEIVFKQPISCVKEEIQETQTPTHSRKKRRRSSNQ
inactive: lapatinib -0.004 | pictilisib -0.019 | crizotinib -0.033 | [1] -0.027 | duvelisib 0.009 | gandotinib 0 | tozasertib 0.036 | doramapimod -0.009 | bafetinib -0.026 | [2] 0.064

ORC3 (UniProt Q9UBD5)
Sequence of UniProt Q9UBD5 (Q9UBD5 whole entry, looked up): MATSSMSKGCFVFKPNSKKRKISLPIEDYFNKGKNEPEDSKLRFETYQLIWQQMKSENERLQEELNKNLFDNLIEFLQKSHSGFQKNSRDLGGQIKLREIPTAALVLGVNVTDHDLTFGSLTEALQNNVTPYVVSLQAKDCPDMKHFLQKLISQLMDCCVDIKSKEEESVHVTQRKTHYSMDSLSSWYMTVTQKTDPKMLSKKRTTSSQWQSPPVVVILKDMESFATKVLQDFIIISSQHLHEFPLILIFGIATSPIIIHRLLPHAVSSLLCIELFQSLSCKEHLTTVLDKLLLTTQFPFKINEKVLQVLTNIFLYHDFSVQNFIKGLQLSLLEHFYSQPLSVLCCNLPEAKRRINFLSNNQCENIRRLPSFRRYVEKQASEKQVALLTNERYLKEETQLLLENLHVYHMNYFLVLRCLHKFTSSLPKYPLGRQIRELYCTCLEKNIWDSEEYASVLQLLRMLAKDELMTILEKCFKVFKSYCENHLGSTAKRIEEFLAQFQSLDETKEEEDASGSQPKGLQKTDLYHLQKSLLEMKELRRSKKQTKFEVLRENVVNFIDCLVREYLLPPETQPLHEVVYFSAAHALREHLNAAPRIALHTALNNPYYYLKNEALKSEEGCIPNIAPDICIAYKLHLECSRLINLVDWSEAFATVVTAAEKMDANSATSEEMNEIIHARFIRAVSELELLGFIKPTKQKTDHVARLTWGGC
inactive: lapatinib 0.213 | [1] 0.129 | gandotinib -0.311 | [2] 0.082

NR3C1 isoform 3 (UniProt P04150)
inactive: pictilisib -0.26 | crizotinib 0.012 | [1] 0.057 | duvelisib 0.046 | gandotinib -0.091 | tozasertib 0.012 | doramapimod -0.005 | bafetinib -0.027 | [2] 0.073
